HIF-2a block – blocks HIF-2a reporter activity; 786-0 RCC cells HIF-2a reporter, luciferase luminescence, overnight; inhibition, % at 18.8 µM; hit rate 0.72% among 360,000;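 active means inhibition of the luminescence signal of 40% or more relative to plate controls, in a single-dose primary screen at 18.75 µM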
HSP90 inh – inhibitors of HSP90 luciferase refolding in rabbit reticulocyte lysate; inhibition, % at 5.6 µM; hit rate 0.91% among 290,000; luciferase refolding luminescence, 3 h;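 active means inhibition above the screen-wide mean plus 3 SD, computed separately per campaign, cut at about 16% in these data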;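 further: 0% = DMSO wells and 100% = 60 µM geldanamycin wells; inhibitors lower the luminescence because luciferase stays unfolded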
TWEAK Fn14 block – inhibitors of TWEAK-Fn14 interaction signaling; TWEAK-stimulated Fn14 reporter cells, luciferase luminescence, 8 h; inhibition, % at 10 µM; hit rate 2% among 360,000; AID 1159606; in the data active means inhibition above about 50%
TRAIL sens C8 – sensitizes caspase-8 expressing cells to TRAIL. NB7+C8 cells + TRAIL, ATPlite viability luminescence. AID 624354. hit rate 1% among 360,000. inhibition (viability loss, TRAIL sensitization), % at 10 µM;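 active means compounds causing at least 50% loss of cell viability in the single-dose screen, relative to plate controls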
TROY signal inh – blocks TROY-dependent signaling in reporter cells | Q293 LMP1-TROYcd NF-kB luciferase reporter, 4 h | inhibition, % at 10 µM | hit rate 0.98% among 360,000 | AID 1347056;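 active means compounds whose plate-normalised and pattern-corrected inhibition of the luciferase reporter signal at the single screening dose is 50% or more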
aSyn 5UTR inh – MLPCN primary screen, SNCA 5' untranslated region; hit rate 0.82% among 300,000; inhibition, % (tested at 7.5 µM); alpha-synuclein 5'UTR reporter, inhibitor activity; in the data active means inhibition above about 60%;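 further: H4 neuroglioblastoma cells stably carrying SNCA 5'UTR luciferase fusion; 0% = DMSO wells and 100% = positive control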
The depositor's hits bear a star; · = not tested or not shown. Hits are enriched below; roughly 3.9% of the tested compounds scored in any of these assays.

SMILES | HIF-2a block | HSP90 inh | TWEAK Fn14 block | TRAIL sens C8 | TROY signal inh | aSyn 5UTR inh
COc1ccc(N(CC(=O)NCc2cccs2)S(=O)(=O)c2ccc(F)cc2)cc1 | 4.4 | · | 10.8 | 13.9 | -9.6 | ·
COc1ccccc1N1CCN(c2ccc(-c3ccccc3)nn2)CC1 | -57.8 | 14.9 | 70.8* | 86.8* | 65.7* | 79.0*
O=C(C1CC(=O)N(c2ccc3c(c2)OCCO3)C1)N1CCN(c2ccccc2O)CC1 (stereo not drawn) | -1.8 | -2.5 | 10.7 | 13.3 | -0.3 | -3.3
CCN(CC)c1nc(Oc2ccc(C(=O)NN)cc2)nc(Oc2ccc(C(=O)NN)cc2)n1 | 4.5 | 6.4 | -24.8 | -8.8 | 53.4* | 19.3
COCCNC(=O)C1(C)CCCN(Cc2ccc(Cl)nc2)C1 (stereo not drawn) | 4.5 | · | -8.3 | -11.8 | -1.5 | ·
O=C1OC(C(Cl)(Cl)Cl)Nc2ccccc21 (stereo not drawn) | 2.6 | · | -4.2 | -2.6 | -0.2 | ·
CCOC(=O)c1c(C)[nH]c(C(=O)NNC(=O)c2ccccc2)c1C | -117.2 | 3.8 | 52.9* | 29.7 | -25.3 | -67.1
COc1ccccc1Sc1nc(-c2ccccn2)ncc1OC | 2.8 | -0.1 | -22.8 | -1.7 | 4.2 | 13.9
COc1ccc(OC)c(/C=N\Nc2nccs2)c1 | -1.9 | · | 0.1 | -15.1 | 6.2 | -65.1
Nc1nnc(-c2ccco2)s1 | -1.6 | 6.5 | -14.6 | -25.9 | 3.6 | 2.3
NS(=O)(=O)c1ccc(CCNC(=O)COC(=O)CCc2c[nH]c3ccccc23)cc1 | 17.6 | · | 5.9 | -9.7 | 2.8 | ·
OC(c1cc(C(F)(F)F)nc2c(C(F)(F)F)cccc12)C1CCCCN1 (stereo not drawn) | 17.9 | · | 27.1 | 31.6 | -9.2 | ·
CC(=O)Nc1ccc(C2=NNC(=Nc3cccc(S(=O)(=O)N(C)C)c3)SC2)cc1 | 5.0 | 3.6 | 62.5* | -12.1 | 16.5 | -13.5
O=C1CSc2ccc(C(=O)Nc3cccc(S(=O)(=O)Nc4ccc(Br)cc4)c3)cc2N1 | 14.5 | 3.4 | 97.8* | 31.7 | 82.4* | -1.1
CC(=O)c1cccc(NC(=O)CSc2ccc(-c3ccccn3)nn2)c1 | -20.9 | 0.6 | -3.6 | 6.6 | -11.1 | 68.8*
COCCOC(=O)N1CCCCC1c1cc(C(=O)NCc2ccc(Cl)c(Cl)c2)no1 (stereo not drawn) | 12.0 | · | 4.4 | -3.4 | 8.3 | ·
Cc1cc(N)n2nc(C)c(-c3ccc(Cl)cc3)c2n1 | 0.2 | 0.6 | 7.9 | -12.6 | -9.3 | 18.3
CCN(CC)S(=O)(=O)c1ccc(N/N=C/c2cc(OC)ccc2O)nc1 | 23.9 | 1.8 | -11.9 | 29.9 | 9.5 | 86.8*
Cc1noc2ncnc(Sc3ccc(Cl)cc3)c12 | 34.0 | 8.4 | 65.2* | 18.2 | 49.0 | 12.7
O=C(NCc1cccs1)c1csc([C@@H]2O[C@H](CO)[C@H](O)[C@H](O)[C@H]2O)n1 | -1.0 | · | 8.7 | 1.3 | -4.4 | ·
Cc1sc(NC(=O)Cc2ccc3c(c2)OCO3)nc1-c1ccc2c(c1)CCN2C(=O)c1ccc(F)cc1 | 9.8 | -1.2 | 0.6 | 33.6 | -8.2 | 15.3
OCCCN=c1cc(-c2ccccc2)oc2ccc(Cl)cc12 | -142.2 | 0.0 | -111.0 | 24.2 | -122.1 | -440.1
CCN(CC)S(=O)(=O)c1ccc(NC(=O)c2ccc(N(C)S(C)(=O)=O)cc2)cc1 | 13.3 | 3.2 | 50.1* | 20.2 | 26.0 | -13.6
CC(C(Sc1ccccc1N)c1ccccc1)[N+](=O)[O-] (stereo not drawn) | -46.5 | -0.1 | -25.1 | 10.5 | 55.0* | -82.8
Cc1ccc(NC(=O)Cc2c(C(=O)O)n(C)c3ccccc23)cc1F | 4.6 | 2.5 | -9.7 | -6.3 | 11.6 | -9.8
SMILES | HIF-2a block | HSP90 inh | TWEAK Fn14 block | TRAIL sens C8 | TROY signal inh | aSyn 5UTR inh
O=C(Nc1c(-c2ccc3c(c2)OCO3)[nH][nH]c1=O)c1cnccn1 | 0.7 | · | 3.6 | 7.5 | 9.1 | ·
Cc1c(C(=O)C(=O)N2CCN(C)CC2)c2ccccc2n1C | 16.5 | -2.4 | -10.7 | 4.9 | 4.1 | 2.6
COc1ccc(-c2cc(C(F)(F)F)nc(S(=O)(=O)CCC(=O)N3CCOCC3)n2)cc1 | -6.9 | 2.5 | 75.0* | -4.1 | 49.0 | -76.2
O=c1cc(-c2ccccc2)oc2c1CCCC2 | -104.1 | · | -13.3 | -26.4 | 6.5 | ·
COc1ccc(-c2nc(SCC(=O)N(CC(C)C)c3c(N)n(Cc4ccccc4)c(=O)[nH]c3=O)n[nH]2)cc1 | -12.1 | · | 7.5 | 51.1* | 4.0 | 11.3
CN1CCN(C2CC(=O)N(c3ccc4c(c3)OCCO4)C2=O)CC1 (stereo not drawn) | 12.9 | -1.2 | 0.6 | -16.8 | 17.5 | -4.8
Cc1ccc(-c2csc(NC(=O)c3cccc(S(=O)(=O)N4CCN(C)CC4)c3)n2)cc1 | -2.7 | 4.4 | 27.6 | 16.2 | 31.6 | -65.8
CCN1CCN(Cc2ccc(NC(=O)c3cc(NC(=O)c4cc(-c5ccc(OC)cc5)n[nH]4)cc(OC)c3)cc2C(F)(F)F)CC1 | -32.5 | · | -96.6 | 87.6* | -15.2 | 106.2*

Compound activity from PubChem.
